Measurements from the supplement of paper PMC6555819.

These sequences were tested on VDR:RXRa (NR concentration 270 nM, RXRa partner concentration 90 nM) (assay: PBM binding z-score (relative to random genomic background probes); higher = stronger binding; sequences stand for … in GC…GCGATTGACAGCGTAGAATGAAGG).
Procedure: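 Protein-binding microarray (Agilent 4x180K custom design, double-stranded 60-nt probes: 5' GC cap, 34-nt variable region, 24-nt constant primer region; full probe sequence given). Purified or IVT nuclear receptor:RXRα heterodimers (3:1 NR:RXRα, mostly 270:90 nM) or homodimers were incubated for 1 h in PBS with 2% milk and no ligand, then detected with Alexa488 antibodies. Fluorescence from o1-orientation probes (~5 replicates averaged) was converted to z-scores against 500 random hg19 background probes. Variable regions are seed direct-repeat (DR0–DR5) sites, all their single-nucleotide variants and half-site ablations.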

| Sequence | PBM binding z-score |
| --- | --- |
| CGTTACGGGTCACTGACAGGTTATAGCATTTGGA | 3.87 |
| TCGAGTAGTTTAGGGGCATTCAGAATGGCGTCGA | 0.605 |
| TCTTGTAGATCAGCAGGTTATGAAAGCTGGCCAA | 0.359 |
| CCTGCTAGGTCAATGGTCTGCTAAAGCAGCTCGC | 0.867 |
| CCAGACAGGTGAGAAGGTAACTTAGCCTCGATTA | 0.0956 |
| GCTAGTTGGTCAGTAAAAGGTCGCACACCGGTCG | 1.39 |
| CGTCCAAGGTCAATGCTAGGTCAGTGCAAGCATT | 4.95 |
| CGTCCAAGGTCAGAGAGGTTAGTGAATGCCGAGT | 5.8 |
| CAAACTAGGTAACGAAAGGTCAAAGTCGAATGAC | 4.87 |
| AATACAGGGTCACTCGGCCAGAGTAGGTACGAAT | 4.3 |
| ACTGACAGGTGATGAAGGTAACTCAGGCTATCAT | 0.103 |
| CATACAGGGTCTGCTAGGCCAGAGTAGGGACGGC | -0.426 |
| GCTTACGGGTCAAAGGTTATAGCCTGAATAGAAT | 5.72 |
| ACACACAGGTGATGAAGGTAACTCAGGCTATCAT | 0.511 |
| CTCGAAAGTTCGGTTGAGGTGAGTATACGGATAA | 0.728 |
| AGTCAACGTTCATCTAGGTAACGTAAGATATGCT | -0.0927 |
| CCTCGGAGGACAGAAGGTCTGAGCTGTCCGCTTT | -0.624 |
| AGAATGAGGTTATACGTAGATCAGGCAAGAAAGT | 1.46 |
| CCTACTGGGCCAAGGTCAGTGATCAGTCAAAGCA | 0.692 |
| TCTGCTAGGTCAGTTCGTCAGCTAACGAGCTGCC | 0.144 |

| Sequence | PBM binding z-score |
| --- | --- |
| TTACCAAGGTGAATGGTCGTTGATGCACGCCTTG | -0.0229 |
| AGAATGAGGTTATTAAGATCCGGGAATTGCGGTC | 1.08 |
| TCTAGCAGACCAGAGGGTCACTCAAGAGGTACGG | 1.08 |
| CCTCGGAGGACAGAGGGTCAGAGCTGTCCGCTTT | 0.544 |
| AGAACGAGGGCAATGAGTTGATAGAACGGGTGGC | 5.04 |
| CGTCACAGTTCAACTAAGGTAACGTAAAGCACGC | 2.92 |
| AGAATGAGGTTATTAAGATCAGCGAATTGCGGTC | 2.57 |
| GTACCAAGGTGAATAGGTCGTTGCTGAGTAGGCG | 0.644 |
| CTACCAAGGTGAACAAGGTCGTTGAATACTATTC | 5.99 |
| CTCGAAAGGACGTGCTCAGGTGAGTATACCAAAC | -0.251 |
| CAAACTAGGTTAAGGTCAAAGTCGGTTTGTGCCA | 4.8 |
| TTTGCTAGGTCAGTTGGTCAGCTAACGAGCTGCC | 0.134 |
| GCTGCTAGCTCAACTGATGGTCAGCTAAAGCTCG | -0.797 |
| ACAGTCAGGTGAGTGAAGGTAACTCAGCTGGACG | -0.663 |
| TTACCAAGGTGAAAGGTAGTTGATGCACGCCTTG | 0.524 |
| AGAACGAGGGCACGCAGAGTTGATAGCAGAGTAG | 2.02 |
| CAAACTAGGTCAATAGGTCAAAGTCCGCTTCCCG | 4.64 |
| ATCTCTAGGTAAGACTCAGTTCAGTCAAGAACGC | 0.989 |
| CCGACTGGGGCATAAGGTTACTATAAGCCAGCCC | 0.306 |
| TCAGACAGGTGAAGGTAACTTAGGTACGCAGTCG | 1.02 |
